Data taken from PubChem BioAssay AID1159580 (chemical genetic matrix, 2015).
Values joined by “and” are separate entries in the source; they are usually repeats but may differ in a detail not shown here. Equal entries are not always repeated. The campaign covered roughly 5,500 compounds. About 2,000 (36%) were called active. Not shown: some 18% with an inconclusive outcome. Rule as the data show it: active = normalized growth mostly below about 0.91 (no sharp cut-off); inconclusive = no clear call, values can overlap the other calls; inactive = mostly above about 0.92. The list shows a part of the results.

Assay: chemical genetic growth profiling, strain panel (AID 1159580);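 also: tested at 20 µM; growth read once vehicle control cultures reached saturation at 30 °C; 1 = growth at the plate median or of vehicle wells; lower values mean less growth of the strain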
Settings: S. cerevisiae deletion strains, growth OD

Measured: normalized growth

COC(=O)C1=CO[C@@H](O[C@@H]2O[C@H](CO)[C@@H](O)[C@H](O)[C@H]2O)[C@@H]2[C@@H](C)[C@@H](O)C[C@H]12
inactive: locus YAL013W, strain DEP1, hits give low values 1 | locus YAL021C, strain ccr4, hits give low values 0.973 | locus YAL026C, strain drs2, hits give low values 1.01 | locus YAL030W, strain snc1, hits give low values 0.996 | locus YBL061C, strain skt5, hits give low values 0.999 | locus YBR009C, strain hhf1, hits give low values 0.998 | locus YBR021W, strain FUR4, hits give low values 1.02 | locus YBR023C, strain chs3, hits give low values 0.994 | locus YBR171W, strain sec66, hits give low values 1 | locus YBR229C, strain ROT2, hits give low values 1.01 | locus YBR231C, strain swc5, hits give low values 1.01 | locus YBR279W, strain paf1, hits give low values 0.989 | locus YCL011C, strain gbp2, hits give low values 0.997 | locus YCL016C, strain dcc1, hits give low values 0.979 | locus YCL029C, strain bik1, hits give low values 0.989 | locus YCL061C, strain MRC1, hits give low values 0.973 | locus YCL069W, strain vba3, hits give low values 0.999 | locus YCR088W, strain abp1, hits give low values 0.998 | locus YDL005C, strain med2, hits give low values 0.989 | locus YDL035C, strain GPR1, hits give low values 1.02 | locus YDL040C, strain nat1, hits give low values 1 | locus YDL074C, strain BRE1, hits give low values 1 | locus YDL101C, strain DUN1, hits give low values 0.996 | locus YDL134C, strain PPH21, hits give low values 1.08 | locus YDL185W, strain tfp1, hits give low values 0.967 | locus YDL192W, strain arf1, hits give low values 1 | locus YDR001C, strain nth1, hits give low values 1 | locus YDR069C, strain doa4, hits give low values 0.998 | locus YDR101C, strain arx1, hits give low values 0.977 | locus YDR137W, strain rgp1, hits give low values 1 | locus YDR150W, strain NUM1, hits give low values 0.993 | locus YDR159W, strain sac3, hits give low values 0.998 | locus YDR162C, strain NBP2, hits give low values 1.01 | locus YDR195W, strain ref2 0.989 | locus YDR297W, strain sur2, hits give low values 0.996 | locus YDR318W, strain mcm21, hits give low values 1.01 | locus YDR334W, strain swr1, hits give low values 1.01 | locus YDR335W, strain msn5, hits give low values 0.995 | locus YDR388W, hits give low values 0.995 | locus YDR392W, strain spt3, hits give low values 0.891 | locus YDR502C, strain sam2, hits give low values 1.01 | locus YEL003W, strain gim4, hits give low values 1.02 | locus YEL037C, strain rad23, hits give low values 1.01 | locus YEL061C, strain CIN8 (second series), hits give low values 1 | locus YEL061C, strain CIN8, hits give low values 1.01 | locus YER015W, strain faa2, hits give low values 0.995 | locus YER016W, strain bim1, hits give low values 0.999 | locus YER110C, hits give low values 0.976 | locus YER111C, strain swi4, hits give low values 0.991 | locus YER155C, strain BEM2 (second series), hits give low values 0.986 | locus YER155C, strain BEM2, hits give low values 0.997 | locus YER167W, strain BCK2, hits give low values 1 | locus YFR010W, strain ubp6, hits give low values 1 | locus YGL078C, strain dbp3, hits give low values 0.989 | locus YGL086W, strain mad1, hits give low values 0.943 | locus YGL167C, strain pmr1, hits give low values 1.01 | locus YGL173C, strain kem1, hits give low values 1.02 | locus YGL227W, strain vid30, hits give low values 0.994 | locus YGL240W, strain doc1, hits give low values 0.987 | locus YGL248W, strain PDE1, hits give low values 1.02 | locus YGL253W, strain hxk2, hits give low values 1.01 | locus YGR078C, strain PAC10, hits give low values 1 | locus YGR135W, strain pre9, hits give low values 1 | locus YGR229C, strain SMI1, hits give low values 1.03 | locus YGR252W, strain gcn5, hits give low values 1.14 | locus YHR013C, strain ard1, hits give low values 1.03 | locus YHR027C, strain rpn1, hits give low values 1 | locus YHR030C, strain SLT2, hits give low values 0.992 and 1.04 | locus YHR079C, strain IRE1 (second series), hits give low values 0.979 | locus YHR079C, strain IRE1, hits give low values 1.06 | locus YHR094C, strain hxt1, hits give low values 0.998 | locus YHR129C, strain ARP1, hits give low values 1 | locus YHR142W, strain chs7, hits give low values 1 | locus YHR200W, strain rpn10, hits give low values 0.979 | locus YIL066C, strain RNR3, hits give low values 1.01 | locus YIL073C, strain SPO22, hits give low values 0.986 | locus YIL125W, strain kgd1, hits give low values 0.985 | locus YIR030C, strain dcg1, hits give low values 0.996 | locus YJL092W, strain hpr5, hits give low values 1 | locus YJL095W, strain BCK1 (second series), hits give low values 1 | locus YJL095W, strain BCK1, hits give low values 1.04 and 1 | locus YJL115W, strain asf1, hits give low values 0.999 | locus YJL129C, strain trk1, hits give low values 0.986 | locus YJL134W, strain LCB3, hits give low values 1 | locus YJL154C, strain vps35, hits give low values 1.01 | locus YJL164C, strain tpk1, hits give low values 1 | locus YJL166W, strain qcr8, hits give low values 0.972 | locus YJL168C, strain set2, hits give low values 0.978 | locus YJL187C, strain SWE1 (second series), hits give low values 1 | locus YJL187C, strain SWE1, hits give low values 1 | locus YJR043C, strain POL32, hits give low values 1.01 | locus YJR066W, strain TOR1, hits give low values 1.01 | locus YJR075W, strain HOC1, hits give low values 0.995 | locus YKL009W, strain mrt4, hits give low values 1.01 | locus YKL068W, hits give low values 0.987 | locus YKL085W, strain MDH1 (second series), hits give low values 0.978 | locus YKL085W, strain MDH1, hits give low values 0.978 | locus YKL160W, strain elf1, hits give low values 0.961 | locus YKL190W, strain CNB1, hits give low values 1 | locus YKR001C, strain vps1, hits give low values 0.999 | locus YKR026C, strain gcn3, hits give low values 0.997 | locus YKR091W, strain srl3, hits give low values 0.992 | locus YLL001W, strain dnm1, hits give low values 0.973 | locus YLL026W, hits give low values 1 | locus YLL041C, strain sdh2, hits give low values 0.994 | locus YLR027C, strain aat2, hits give low values 0.994 | locus YLR039C, strain RIC1, hits give low values 1.05 | locus YLR058C, strain SHM2, hits give low values 1.01 | locus YLR102C, strain apc9, hits give low values 0.984 | locus YLR113W, strain HOG1, hits give low values 0.991 | locus YLR221C, strain rsa3, hits give low values 0.971 | locus YLR258W, strain gsy2, hits give low values 0.981 | locus YLR262C, strain YPT6 (second series), hits give low values 0.985 | locus YLR262C, strain YPT6, hits give low values 1.08 | locus YLR268W, strain sec22, hits give low values 0.968 | locus YLR320W, strain mms22, hits give low values 0.964 | locus YLR330W, strain CHS5, hits give low values 0.984 | locus YLR342W, strain FKS1 (second series), hits give low values 1.04 | locus YLR342W, strain FKS1, hits give low values 0.995 | locus YLR357W, strain rsc2, hits give low values 0.986 | locus YLR370C, strain arc18, hits give low values 0.992 | locus YLR371W, strain rom2, hits give low values 0.973 | locus YLR384C, strain iki3, hits give low values 1 | locus YLR418C, strain cdc73, hits give low values 1.04 | locus YML016C, strain PPZ1, hits give low values 0.997 | locus YML032C, strain rad52, hits give low values 1.03 | locus YML120C, strain ndi1, hits give low values 0.99 | locus YML124C, strain tub3, hits give low values 0.988 | locus YMR058W, strain fet3, hits give low values 1 | locus YMR078C, strain ctf18, hits give low values 0.954 | locus YMR125W, strain sto1, hits give low values 0.97 | locus YMR129W, hits give low values 1.01 | locus YMR205C, strain PFK2, hits give low values 0.952 | locus YMR223W, strain ubp8, hits give low values 1.01 | locus YMR231W, strain pep5, hits give low values 1 | locus YMR263W, strain SAP30, hits give low values 0.996 | locus YMR307W, strain GAS1, hits give low values 1.18 | locus YNL067W, strain RPL9B, hits give low values 1 | locus YNL071W, strain lat1, hits give low values 1 | locus YNL183C, strain NPR1, hits give low values 1 | locus YNL209W, strain ssb2, hits give low values 1 | locus YNL233W, strain BNI4, hits give low values 1 | locus YNL248C, strain rpa49, hits give low values 0.982 | locus YNL250W, strain rad50, hits give low values 0.939 | locus YNL271C, strain bni1, hits give low values 0.989 | locus YNL298W, strain CLA4, hits give low values 1 | locus YNL307C, strain MCK1, hits give low values 0.979 | locus YNL322C, strain KRE1 (second series), hits give low values 0.989 | locus YNR049C, strain mso1, hits give low values 0.997 | locus YNR052C, strain pop2, hits give low values 0.997 | locus YOL012C, strain htz1 1.13 | locus YOL147C, strain pex11, hits give low values 0.988 | locus YOR001W, strain rrp6, hits give low values 1 | locus YOR061W, strain CKA2, hits give low values 1.01 | locus YOR069W, strain VPS5, hits give low values 0.995 | locus YOR070C, strain gyp1, hits give low values 0.999 | locus YOR080W, strain dia2, hits give low values 0.997 | locus YOR083W, strain WHI5, hits give low values 0.958 | locus YOR106W, strain vam3, hits give low values 0.989 | locus YOR136W, strain idh2, hits give low values 0.991 | locus YOR144C, strain elg1, hits give low values 0.993 | locus YOR184W, strain ser1, hits give low values 1 | locus YOR231W, strain MKK1, hits give low values 1.03 | locus YOR265W, strain rbl2, hits give low values 0.999 | locus YOR270C, strain vph1, hits give low values 1.02 | locus YOR290C, strain snf2, hits give low values 0.98 | locus YOR316C, strain cot1, hits give low values 0.996 | locus YPL051W, strain arl3, hits give low values 0.977 | locus YPL055C, strain LGE1, hits give low values 1.01 | locus YPL078C, strain atp4, hits give low values 0.965 | locus YPL106C, strain sse1, hits give low values 0.948 | locus YPL240C, strain hsp82, hits give low values 0.996 | locus YPL256C, strain CLN2, hits give low values 1.05 | locus YPR119W, strain clb2, hits give low values 0.981 | locus YPR141C, strain kar3, hits give low values 0.977 | locus YPR163C, strain tif3, hits give low values 0.984 | locus YPR167C, strain met16, hits give low values 0.995 | strain wtn01, hits give low values 0.948
